According to PubChem BioAssay (NCI):
The panel holds about 83,000 compounds, 20% with a hit somewhere; the sample as a whole holds those more often.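 A percent growth of 40 corresponds to 60% growth inhibition; 0 means no net growth; -100 means all cells died. Active threshold: below 10.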 Values without a mark were called inactive. Calls of active or inactive are those of the source.

What was measured:
Experiment in all cases: NCI-60 one-dose screen, 48 h (100 = growth as untreated, 0 = no growth, -100 = all killed)
Conditions in all cases: 10 µM unless noted
[1] = tested on: NCI-H23 lung
[2] = tested on: NCI-H226 lung
[3] = tested on: NCI-H322M lung
[4] = tested on: HOP-62 NSCLC
[5] = tested on: NCI-H460 lung
[6] = tested on: NCI-H522 lung
[7] = tested on: A549/ATCC NSCLC
[8] = tested on: 786-0 renal
[9] = tested on: COLO 205 colon
[10] = tested on: DU-145 prostate
[11] = tested on: K-562 leukemia
[12] = tested on: MALME-3M melanoma
[13] = tested on: MDA-MB-231 breast
[14] = tested on: RXF 393 renal
[15] = tested on: SF-268 CNS
[16] = tested on: SF-295 CNS
[17] = tested on: SF-539 CNS
[18] = tested on: UACC-257 melanoma
[19] = tested on: M14 melanoma
[20] = tested on: HCT-15 colon

O=c1ccn(C2OC(CO)C(O)C2F)c(=O)[nH]1 (centres undefined) was tested, and the growth [1] was 90.5%, the growth [2] was 101% and the growth [3] was 117%. For the same compound, the growth [4] was 103%, the growth [5] was 113% and the growth [6] was 109%. It also gave a growth [7] of 109%, a growth [8] of 99.2% and a growth [9] of 128%. It also gave a growth [10] of 119%, a growth [11] of 117% and a growth [12] of 116%. For the same compound, the growth [13] was 117%, the growth [14] was 132% and the growth [15] was 111%. The growth [16] was 105%, the growth [17] was 103% and the growth [18] was 114%. The growth [19] was 108% and the growth [20] was 112%.

With Cc1ccc2c(c1)C(=O)/C(=C/c1ncc([N+](=O)[O-])n1C)O2 the growth [1] was -2.65% (active), the growth [2] was 65.7% and the growth [3] was 75.6%. The growth [4] was 61.2%, the growth [5] was -38% (active) and the growth [6] was -64.1% (active). The growth [7] was 6.86% (active), the growth [8] was 2.46% (active) and the growth [9] was -74.8% (active). The growth [10] was -25.9% (active), the growth [11] was 0.705% (active) and the growth [12] was -46.7% (active). For the same compound, the growth [13] was -40.1% (active), the growth [14] was -57.7% (active) and the growth [15] was -31.9% (active). The growth [16] was 18%, the growth [17] was 39.1% and the growth [18] was -34.6% (active). The growth [19] was -55.8% (active).

With O=C1/C(=C/c2ccc([N+](=O)[O-])o2)Oc2ccc(Cl)cc21 the growth [1] was 21.3%, the growth [2] was -7.54% (active) and the growth [3] was 79%. For the same compound, the growth [4] was 74.5%, the growth [5] was 75.4% and the growth [6] was -84.4% (active). The growth [7] was 92.4%, the growth [8] was -53.7% (active) and the growth [9] was -57.8% (active). For the same compound, the growth [10] was 35.7%, the growth [11] was -30.1% (active) and the growth [12] was -45.6% (active). The growth [13] was -61.9% (active), the growth [14] was -72.2% (active) and the growth [15] was -52% (active). The growth [16] was 103%, the growth [17] was -25.6% (active) and the growth [18] was -2.07% (active). The growth [19] was -18.8% (active).

In the case of CCOC(=O)c1c2c(c(C)n1Cc1ccc(OC)cc1)-c1nc(N)ncc1CC2, the growth [1] is reported as 125%, the growth [2] is reported as 92.2% and the growth [3] is reported as 113%. The growth [4] was 83.5%, the growth [5] was 111% and the growth [6] was 114%. It also gave a growth [7] of 110%, a growth [8] of 98.5% and a growth [9] of 116%. For the same compound, the growth [10] was 116%, the growth [11] was 88.8% and the growth [12] was 132%. The growth [13] was 97.2%, the growth [14] was 116% and the growth [15] was 110%. For the same compound, the growth [16] was 104%, the growth [17] was 112% and the growth [18] was 121%. For the same compound, the growth [19] was 106% and the growth [20] was 113%.

Compound Clc1ccc([C@@H]2C[C@@H]3Cc4cc(Br)c5ccccc5c4N2O3)c(Cl)c1 has a growth [1] of 78.6%, a growth [2] of 95.7% and a growth [3] of 90.7%. The growth [4] was 87.2%, the growth [5] was 93.3% and the growth [6] was 43.8%. For the same compound, the growth [7] was 70.8%, the growth [8] was 95% and the growth [9] was 98.4%. It also gave a growth [10] of 93.3%, a growth [11] of 23.8% and a growth [12] of 61.7%. It also gave a growth [13] of 89.1%, a growth [14] of 88.9% and a growth [15] of 85.8%. For the same compound, the growth [16] was 65.5%, the growth [17] was 91.4% and the growth [18] was 66.1%. The growth [19] was 75.6%.

With Cc1cc(C)n(C(=O)c2nn(-c3ccc(Cl)cc3)cc2O)n1 the growth [1] was 9.42% (active), the growth [2] was 44.9% and the growth [3] was 37.2%. For the same compound, the growth [4] was 47.8%, the growth [5] was 5.55% (active) and the growth [6] was 59.6%. For the same compound, the growth [7] was 11.6%, the growth [8] was 95.7% and the growth [9] was 106%. The growth [10] was 30%, the growth [11] was 6.26% (active) and the growth [12] was 117%. For the same compound, the growth [13] was 77.4%, the growth [14] was 39.1% and the growth [15] was 39.9%. The growth [16] was -4.15% (active), the growth [17] was 39.1% and the growth [18] was 82.5%. The growth [19] was 45.7%.

Compound CC(=O)c1nc2ccccc2n1CCn1cc(CC(N)C(=O)O)c2ccccc21 (centres undefined) has a growth [1] of 90.3%, a growth [2] of 102% and a growth [3] of 93.6%. The growth [4] was 97.7%, the growth [5] was 115% and the growth [6] was 96.9%. The growth [7] was 103%, the growth [8] was 115% and the growth [9] was 103%. For the same compound, the growth [10] was 104%, the growth [11] was 92.5% and the growth [12] was 100%. The growth [13] was 77.3%, the growth [14] was 120% and the growth [15] was 110%. The growth [16] was 110%, the growth [17] was 101% and the growth [18] was 110%. For the same compound, the growth [19] was 103% and the growth [20] was 96.3%.

With COc1ccc(C2=NN(C(=O)c3cc(OC)c(OC)c(OC)c3)C(c3ccc(C#N)cc3)C2)cc1OC (centres undefined) the growth [1] was 43.2%, the growth [2] was 52.4% and the growth [3] was 36.9%. The growth [4] was 36.1%, the growth [5] was 9.81% (active) and the growth [6] was -16% (active). The growth [7] was 22%, the growth [8] was 25.1% and the growth [9] was -9.28% (active). For the same compound, the growth [10] was 5.75% (active), the growth [11] was 20.6% and the growth [12] was 39.5%. For the same compound, the growth [13] was 18.2%, the growth [14] was -17.2% (active) and the growth [15] was 49.3%. For the same compound, the growth [16] was -3.96% (active), the growth [17] was -13.3% (active) and the growth [18] was 69.2%. For the same compound, the growth [19] was -6.86% (active).

In the case of C=C(C)[C@@H]1C[C@H](O)Cc2cc(Cl)cc(Cl)c2N1, the growth [1] is reported as 103%, the growth [2] is reported as 100% and the growth [3] is reported as 100%. For the same compound, the growth [4] was 96.6%, the growth [5] was 110% and the growth [6] was 92.8%. The growth [7] was 94.2%, the growth [8] was 100% and the growth [9] was 107%. For the same compound, the growth [10] was 108%, the growth [11] was 103% and the growth [12] was 108%. It also gave a growth [13] of 93.6%, a growth [14] of 101% and a growth [15] of 102%. It also gave a growth [16] of 104%, a growth [17] of 94.5% and a growth [18] of 104%. It also gave a growth [19] of 110%.

In the case of CC(C)c1ccc(C(=O)Nc2sc3c(CN(C)C)c(O)ccc3c2C(N)=O)cc1, the growth [1] is reported as 49.1%, the growth [2] is reported as 86.9% and the growth [3] is reported as 65.5%. The growth [4] was 64.4%, the growth [5] was 72% and the growth [6] was 43.7%. For the same compound, the growth [7] was 33%, the growth [8] was 49.6% and the growth [9] was 47.1%. The growth [10] was 51.9%, the growth [11] was -41.3% (active) and the growth [12] was 63.9%. It also gave a growth [13] of 38.5%, a growth [14] of 12.2% and a growth [15] of 69.3%. For the same compound, the growth [16] was 61.9%, the growth [17] was 40.8% and the growth [18] was 9.32% (active). For the same compound, the growth [19] was 18.5% and the growth [20] was -48.7% (active).

CCC1=C(c2ccc(OC)cc2)C(C)(C)Oc2cc(O)c(CN3CCCC3)cc21 gave a growth [1] of 68.1%, a growth [2] of 97.6% and a growth [3] of 92%. The growth [4] was 71.4%, the growth [5] was 86.6% and the growth [6] was 41.5%. It also gave a growth [7] of 85.1%, a growth [8] of 59% and a growth [9] of 65.9%. For the same compound, the growth [10] was 93.8%, the growth [11] was 19.7% and the growth [12] was 77.2%. The growth [13] was 95.8%, the growth [14] was 79.9% and the growth [15] was 88.4%. For the same compound, the growth [16] was 51%, the growth [17] was 76.8% and the growth [18] was 72%. The growth [19] was 62.1% and the growth [20] was 82.2%.

In the case of CCOC(=O)/C=C(/C)Sc1cc(O)c2ccccc2c1O, the growth [1] is reported as -71.4% (active), the growth [2] is reported as 89.4% and the growth [3] is reported as -19.9% (active). For the same compound, the growth [4] was 157%, the growth [5] was -64% (active) and the growth [6] was 12.7%. The growth [7] was -34.1% (active), the growth [8] was 159% and the growth [9] was 46.6%. For the same compound, the growth [10] was -100% (active), the growth [11] was 17.6% and the growth [12] was -90% (active). It also gave a growth [13] of 14.7%, a growth [14] of 46.1% and a growth [15] of 32.8%. The growth [16] was 30.2%, the growth [17] was 5.78% (active) and the growth [18] was 5.04% (active). The growth [19] was -94.6% (active) and the growth [20] was -12.6% (active).

Cc1ccccc1NC(=O)c1cc2ccccc2cc1O was tested, and the growth [1] was 10.9%, the growth [2] was 77.1% and the growth [3] was 24.6%. The growth [4] was 39.2%, the growth [5] was 38% and the growth [6] was 12.2%. The growth [7] was 39.3%, the growth [8] was 54.9% and the growth [9] was 119%. For the same compound, the growth [10] was 20.2%, the growth [11] was 10.9% and the growth [12] was -6.19% (active). The growth [13] was 70.6%, the growth [14] was 22.2% and the growth [15] was 21.1%. For the same compound, the growth [16] was 86.4%, the growth [17] was 64.4% and the growth [18] was 68.1%. For the same compound, the growth [19] was 58.1% and the growth [20] was 48.5%.

For CCOc1cc(-c2ccc[nH]2)[nH]c1/C=C1\N=C(C)C(C(=O)OC)=C1C, the growth [1] was -59.4% (active), the growth [2] was -61.9% (active) and the growth [3] was -61.8% (active). For the same compound, the growth [4] was -58% (active), the growth [5] was -79.4% (active) and the growth [6] was -50.1% (active). For the same compound, the growth [7] was -47.1% (active), the growth [8] was -50.2% (active) and the growth [9] was -78.6% (active). For the same compound, the growth [10] was -65.5% (active), the growth [11] was -55.4% (active) and the growth [12] was -61.1% (active). The growth [13] was -62.6% (active), the growth [14] was -72.5% (active) and the growth [15] was -55.7% (active). The growth [16] was -69.8% (active), the growth [17] was -66.7% (active) and the growth [18] was -56.7% (active). The growth [19] was -59.9% (active) and the growth [20] was -27% (active).

With CC(C)c1nc(N(C)S(C)(=O)=O)nc(-c2ccc(F)cc2)c1/C=C/[C@@H](O)C[C@@H](O)CC(=O)O the growth [1] was 109%, the growth [2] was 105% and the growth [3] was 93.9%. The growth [4] was 108%, the growth [5] was 118% and the growth [6] was 69.9%. It also gave a growth [7] of 97.9%, a growth [8] of 106% and a growth [9] of 105%. It also gave a growth [10] of 103%, a growth [11] of 130% and a growth [12] of 104%. The growth [13] was 63.7%, the growth [14] was 105% and the growth [15] was 77.5%. For the same compound, the growth [16] was 100%, the growth [17] was 97.6% and the growth [18] was 103%. It also gave a growth [19] of 104% and a growth [20] of 95.2%.
